Screens: PubChem, several laboratories
This is a sample that favours compounds with a hit; in the whole collection about 1.6% have one here.
PERK inhibitor: block of dimerizer-induced PERK translation repression, primary screen, PERK inhibitor project, CHO PERK-DD cells, SEAP luminescence, HTS; Eukaryotic translation initiation factor 2-alpha kinase 3 (Homo sapiens), Q9NZJ5; CHO PERK-DD fusion, SEAP luminescence translation reporter; inhibition, % at 5.6 µM; 220,000 compounds, 0.17% hits; AID 1416, 2008;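 active = inhibition above the mean inhibition of all tested compounds plus 3 SD, set separately per screening campaign, cut at about 2.9% in these data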;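 also: PERK kinase domain activated by AP20187 dimerizer at 100 nM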
Target sequence (Q9NZJ5 whole entry, looked up, the tested form may be a part): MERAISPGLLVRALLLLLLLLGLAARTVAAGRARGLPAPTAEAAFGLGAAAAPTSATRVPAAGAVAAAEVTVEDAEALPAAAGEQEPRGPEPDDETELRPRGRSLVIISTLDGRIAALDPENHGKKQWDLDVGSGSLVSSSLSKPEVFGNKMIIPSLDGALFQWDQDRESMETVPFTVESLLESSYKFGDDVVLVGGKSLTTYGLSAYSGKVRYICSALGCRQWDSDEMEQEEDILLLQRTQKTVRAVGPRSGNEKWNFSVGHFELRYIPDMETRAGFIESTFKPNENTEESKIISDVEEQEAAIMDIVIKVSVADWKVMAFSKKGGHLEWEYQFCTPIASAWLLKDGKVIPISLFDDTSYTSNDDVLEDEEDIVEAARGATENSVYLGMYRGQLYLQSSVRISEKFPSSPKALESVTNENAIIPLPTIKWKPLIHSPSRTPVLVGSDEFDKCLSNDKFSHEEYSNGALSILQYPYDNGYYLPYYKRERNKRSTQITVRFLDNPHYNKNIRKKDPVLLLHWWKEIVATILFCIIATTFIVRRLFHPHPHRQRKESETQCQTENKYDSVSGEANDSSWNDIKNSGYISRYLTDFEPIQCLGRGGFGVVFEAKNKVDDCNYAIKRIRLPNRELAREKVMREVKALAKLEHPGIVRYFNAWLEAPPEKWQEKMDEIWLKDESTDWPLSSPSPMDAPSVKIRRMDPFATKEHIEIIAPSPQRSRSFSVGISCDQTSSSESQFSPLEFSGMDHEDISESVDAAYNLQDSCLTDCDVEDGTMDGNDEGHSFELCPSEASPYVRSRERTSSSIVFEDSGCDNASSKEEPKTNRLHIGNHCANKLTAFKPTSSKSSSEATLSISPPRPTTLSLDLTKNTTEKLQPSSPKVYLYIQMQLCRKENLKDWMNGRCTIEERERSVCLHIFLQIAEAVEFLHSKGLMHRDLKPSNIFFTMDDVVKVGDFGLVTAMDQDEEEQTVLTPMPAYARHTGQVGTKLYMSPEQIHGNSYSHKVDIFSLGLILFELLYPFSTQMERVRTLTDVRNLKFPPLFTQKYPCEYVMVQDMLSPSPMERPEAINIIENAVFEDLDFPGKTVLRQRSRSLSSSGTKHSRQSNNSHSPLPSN
eIF4E 4G PPI: eIF4E–eIF4G protein interaction inhibitors, primary screen, biochemical, uHTS, TR-FRET, eIF4GI fragment | Eukaryotic translation initiation factor 4E (Mus musculus) + Eukaryotic translation … | TR-FRET eIF4E-eIF4GI(517-606) binding, 2 h | inhibition, % at 21.7 µM | 220,000 compounds, 0.37% hits;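 active = inhibition above about 30%, limit read from the data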
MLLE-PAM2 inh: inhibitors of PABP1 MLLE–PAM2 peptide binding, primary screen, biochemical, fluorescence polarization, FITC-PAM2, GST-MLLE; 360,000 compounds, 0.36% hits; Polyadenylate-binding protein 1 (Homo sapiens), P11940; inhibition, % at 20 µM; in the data active = inhibition above about 35%, passing the limit was not always enough
PABP polyA inh: PABP poly(A) RNA binding inhibitors, primary screen, biochemical, fluorescence polarization, uHTS. Polyadenylate-binding protein 1 (Homo sapiens), P11940. inhibition, % at 35 µM. 290,000 compounds, 1% hits. AID 2014, 2009;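 also: calls also rest on retests at 20 µM and on dose response follow-up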
eIF4H inh: human eIF4H binding inhibitors, primary screen, translation initiation inhibitor project, biochemical, uHTS, fluorescence polarization | eIF4H fluorescence polarization binding assay | inhibition, % at 35 µM | 290,000 compounds, 0.94% hits;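 also: calls also rest on retests at 20 µM and on dose response follow-up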
Hits are given with their value. Unless noted, no rule for the calls is given here.

COC(=O)c1sc(NC(=O)/C=C/c2ccc(C)o2)nc1C was read as PERK inhibitor inactive, eIF4E 4G PPI inactive, MLLE-PAM2 inh inactive, PABP polyA inh inactive and eIF4H inh 95.
Screening COC(=O)c1sc(NC(=O)c2ccoc2C)nc1C returned PERK inhibitor inactive, eIF4E 4G PPI inactive, MLLE-PAM2 inh inactive, PABP polyA inh inactive and eIF4H inh inactive.
For Cc1c(C=O)c(=O)n(-c2ccccc2)n1C the results were PERK inhibitor inactive, eIF4E 4G PPI inactive, MLLE-PAM2 inh inactive, PABP polyA inh inactive and eIF4H inh inactive.
For CCSc1ccc2nnc(-c3cccc(F)c3)n2n1 the results were PERK inhibitor inactive, eIF4E 4G PPI 55.6, MLLE-PAM2 inh inactive, PABP polyA inh inactive and eIF4H inh inactive.
For Cc1ccccc1-c1nn(-c2ccc(F)cc2F)cc1CNC1CC1 the results were PERK inhibitor inactive, eIF4E 4G PPI inactive, MLLE-PAM2 inh inactive, PABP polyA inh active and eIF4H inh 54.
`O=C(CN1C(=O)NC2(CCCCC2)C1=O)Oc1ccc2c(C(F)(F)F)cc(=O)oc2c1` gave MLLE-PAM2 inh 44.
For COc1ccccc1NS(=O)(=O)c1cccc(NC(=O)Nc2ccc(Cl)cc2)c1 the results were PERK inhibitor inactive, eIF4E 4G PPI inactive, MLLE-PAM2 inh inactive, PABP polyA inh inactive and eIF4H inh inactive.
`CC(=O)Nc1nc(-c2ccc3c(c2)CCO3)cs1` gave PERK inhibitor inactive, eIF4E 4G PPI inactive, MLLE-PAM2 inh inactive, PABP polyA inh inactive and eIF4H inh inactive.
Screening Cc1cc(C)c2c(c1)N[C@H](c1cccs1)[C@@H]1CCO[C@H]21 returned PERK inhibitor inactive, eIF4E 4G PPI inactive, MLLE-PAM2 inh inactive, PABP polyA inh inactive and eIF4H inh inactive.
For Cc1cccc(OCC(=O)Nc2nnc(-c3ccco3)s2)c1 the results were PERK inhibitor inactive, eIF4E 4G PPI inactive, MLLE-PAM2 inh inactive, PABP polyA inh inactive and eIF4H inh inactive.
For Cc1cc(NCCN2CCOCC2)n2c(nc3ccccc32)c1C#N the results were PERK inhibitor inactive, eIF4E 4G PPI inactive, MLLE-PAM2 inh inactive, PABP polyA inh inactive and eIF4H inh inactive.
For CC(O)CNc1nc2ccccc2n1CC(=O)NCCc1ccc(Cl)cc1 (stereo not drawn) the results were PERK inhibitor inactive, eIF4E 4G PPI 34.4, MLLE-PAM2 inh inactive, PABP polyA inh inactive and eIF4H inh inactive.
`O=C(C1=C(O)C(=O)N(CCN2CCOCC2)C1c1cccc(Br)c1)c1cccs1` (stereo not drawn) gave MLLE-PAM2 inh inactive, PABP polyA inh inactive and eIF4H inh inactive.
Screening CCOc1ccc(/C=N/NC(=O)CCC(=O)Nc2ccc(F)cc2)cc1 returned MLLE-PAM2 inh inactive, PABP polyA inh inactive and eIF4H inh inactive.
For CC(c1ccccc1)N1C(=O)c2ccc(C(=O)Nc3ccc(Br)cc3C(=O)O)cc2C1=O (stereo not drawn) the results were MLLE-PAM2 inh inactive, PABP polyA inh inactive and eIF4H inh inactive.
Screening CCc1nn(C)c2c(=O)c(=O)c2n(C)[nH]1 returned PERK inhibitor inactive, eIF4E 4G PPI inactive, MLLE-PAM2 inh inactive, PABP polyA inh 57.7 and eIF4H inh 99.4.
Screening O=C(CCCN1C(=O)/C(=C\c2ccco2)SC1=S)Nc1ccc(O)cc1C(=O)O returned MLLE-PAM2 inh inactive.
COC(=O)c1ccccc1NC(=O)c1ccc2c(c1)OCCO2 was read as PERK inhibitor inactive, eIF4E 4G PPI inactive, MLLE-PAM2 inh inactive, PABP polyA inh inactive and eIF4H inh inactive.
Screening c1ccc(SCc2nc3ccccc3[nH]2)cc1 returned PERK inhibitor inactive, eIF4E 4G PPI inactive, MLLE-PAM2 inh inactive, PABP polyA inh inactive and eIF4H inh inactive.
For Cc1cccc(-n2c(C)cc(C=C3C(=O)c4ccccc4C3=O)c2C)c1 the results were PERK inhibitor inactive, eIF4E 4G PPI inactive, MLLE-PAM2 inh inactive, PABP polyA inh inactive and eIF4H inh inactive.
For c1ccc(-c2ccc(-c3nccc4ccccc34)[nH]2)cc1 the results were PERK inhibitor inactive, eIF4E 4G PPI inactive, PABP polyA inh 13 and eIF4H inh 62.
Cc1nc2ccccc2c(=O)n1NC(=O)c1ccc(Cl)cc1 was read as MLLE-PAM2 inh inactive, PABP polyA inh inactive and eIF4H inh inactive.
For Cc1ccc2c(c1)S/C(=C\c1cccc[n+]1C)N2CCO the results were MLLE-PAM2 inh inactive, PABP polyA inh 74.8 and eIF4H inh inactive.
O=C(O)CN1C(=O)C2C3CC(C2C1=O)C1C(c2ccc(F)cc2)c2sc(=O)[nH]c2SC31 (stereo not drawn) was read as PERK inhibitor inactive, eIF4E 4G PPI inactive, MLLE-PAM2 inh 39, PABP polyA inh inactive and eIF4H inh inactive.
O=S(=O)(NCCCSc1ccccc1)c1ccccc1F was read as MLLE-PAM2 inh 43, PABP polyA inh inactive and eIF4H inh inactive.
CCOc1ccc(C(=O)NC(C)(C)CC)cc1 was read as PERK inhibitor inactive, eIF4E 4G PPI inactive, MLLE-PAM2 inh inactive, PABP polyA inh 69 and eIF4H inh inactive.
`Nc1ncc(Br)cc1S(=O)(=O)NCCC(=O)NCc1ccc(F)cc1` gave MLLE-PAM2 inh inactive, PABP polyA inh inactive and eIF4H inh inactive.
For CCN(CC)c1ccc2cc(C(=O)Nc3cccnc3N3CCOCC3)c(=O)oc2c1 the results were PABP polyA inh 72.7 and eIF4H inh 63.1.
`Cc1cc(C=C2C(=O)c3ccccc3C2=O)c(C)n1-c1ccc(Cl)cc1` gave PERK inhibitor inactive, eIF4E 4G PPI inactive, MLLE-PAM2 inh inactive, PABP polyA inh inactive and eIF4H inh 62.9.
Cc1cc(NCCCN2CCOCC2)n2c(nc3ccccc32)c1C#N was read as PERK inhibitor inactive, eIF4E 4G PPI inactive, MLLE-PAM2 inh inactive, PABP polyA inh 85 and eIF4H inh 80.
Oc1ccc(/C=N/n2cc(-c3ccccc3)[nH]c2=S)cc1 was read as PERK inhibitor inactive, eIF4E 4G PPI inactive, MLLE-PAM2 inh 43.5, PABP polyA inh inactive and eIF4H inh inactive.
`COC(=O)c1c(C)[nH]c(C(=O)N2CCN(c3ccc(OC)cc3)CC2)c1C` gave PERK inhibitor inactive, eIF4E 4G PPI inactive, PABP polyA inh 62 and eIF4H inh inconclusive.
Screening Cc1ccc2c(c1)N(CCC(=O)NCc1ccc3c(c1)OCO3)C(=O)CO2 returned PERK inhibitor inactive, eIF4E 4G PPI inactive, MLLE-PAM2 inh inactive, PABP polyA inh inactive and eIF4H inh inactive.
Screening CC(C(=O)Nc1nncs1)N1C(=O)C2C3C=CC(C3)C2C1=O (stereo not drawn) returned PERK inhibitor inactive, eIF4E 4G PPI inactive, MLLE-PAM2 inh inactive, PABP polyA inh active and eIF4H inh inconclusive.
